The list is not random: actives were taken first. Their share in the collection is about 7.3%.
NPC1 promoter act = NPC1 promoter activation; AID 485313; 2.4% of 320,000 active; Potency, µM (series often up to 9.22 µM), inactives show top-dose activation, most hits filed as activators; Huh7 NPC1 promoter luciferase reporter, 24 h; also: % of control where 0% means no effect; nearly all actives have a fitted effect of over 60% in size
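Readout is luciferase luminescence, reflecting NPC1 promoter activation in stably transfected Huh7 cells after 24 h compound exposure at 37 °C in reduced-serum medium with 10% FBS.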
ELG1 genotoxic = induces genotoxicity in HEK293T cells with luciferase-tagged ELG1; HEK293T ELG1-luciferase reporter, luminescence, 16 h; Potency, µM (doses to about 46 µM), without a hit: top-dose activity change, positive = activation, hits mostly activators; 1.3% of 330,000 active; AID 504466; also: % of control where 0% means no effect; nearly all actives have a fitted effect of over 60% in size
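HEK293T cells expressing luciferase-tagged ELG1 were treated with compound or DMSO for 16 hr at 37°C. Luciferase activity was then read after 30 min with ONE-Glo at room temperature; rising signal flags genetic stress.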
FLuc modulator = firefly luciferase modulation, counter-screen for miR-21 project; Potency, µM (top dose mostly 57.5 µM), without a hit: at the highest dose activity change, negative = inhibition, actives largely listed as inhibitors; purified FLuc, Km substrates, luminescence inhibition; AID 588342; 6.9% of 360,000 active;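 also: plate controls were vehicle for no effect and reference inhibitor for full effect; nearly all actives have a fitted effect of over 55% in size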
Target sequence (P08659 whole entry, looked up): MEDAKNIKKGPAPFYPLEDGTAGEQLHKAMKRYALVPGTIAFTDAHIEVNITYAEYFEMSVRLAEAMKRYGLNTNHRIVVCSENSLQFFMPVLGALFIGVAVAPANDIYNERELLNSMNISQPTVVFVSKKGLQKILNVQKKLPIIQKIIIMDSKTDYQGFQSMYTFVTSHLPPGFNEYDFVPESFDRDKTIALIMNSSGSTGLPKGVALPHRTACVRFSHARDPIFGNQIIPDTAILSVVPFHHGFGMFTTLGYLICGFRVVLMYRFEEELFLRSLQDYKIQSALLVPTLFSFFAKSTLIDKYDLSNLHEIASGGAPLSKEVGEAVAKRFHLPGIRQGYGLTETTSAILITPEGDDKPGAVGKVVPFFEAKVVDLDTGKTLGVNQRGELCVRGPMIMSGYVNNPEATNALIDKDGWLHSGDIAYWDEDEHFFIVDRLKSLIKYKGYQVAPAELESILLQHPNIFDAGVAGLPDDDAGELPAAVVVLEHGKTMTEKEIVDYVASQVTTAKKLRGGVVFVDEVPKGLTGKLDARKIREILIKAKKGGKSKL
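Purified P. pyralis luciferase (10nM final) with 10uM D-luciferin and 10uM ATP (Km levels) in 50mM Tris acetate pH 7.5, 10mM Mg acetate, 0.01% Tween-20, 0.05% BSA; qHTS 6-point titration, ~60 µM downward; luminescence read.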
Rab9 prom act = Rab9 promoter activation; Huh7 Rab9 promoter-luciferase reporter, luminescence, 24 h; Potency, µM (highest dose often 9.22 µM), without a hit: top-dose activation, negative = inhibition, hits mostly activators; 2.8% of 320,000 active; AID 485297; also: % of control where 0% means no effect; nearly all actives have a fitted effect of over 60% in size
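Huh7 cells stably carrying Rab9 promoter–luciferase reporter, plated 1500 cells/well, compound added after 2 h and incubated 24 h at 37 °C; luciferase luminescence then read after 10 min with detection reagent.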
Luc counter = Kinase-Glo luciferase inhibition (counter-screen). Kinase-Glo luciferase, ATP luminescence, 8 min. Potency, µM (doses to about 38.3 µM), for the others: at the top dose activity change, negative = inhibition, most hits filed as inhibitors. 0.28% of 200,000 active. Q27757; also: % is scaled to controls: 0 for no effect and ±100 for the full control effect; nearly all actives have a fitted effect of over 60% in size
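Inhibition of Kinase-Glo luciferase light generation was assessed at 10 uM ATP in pH 7.2 imidazole buffer, with luminescence measured after eight minutes at ambient temperature.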
SMN2 splice enh = increases expression of the SMN2 splice variant; HEK293 SMN2-luciferase splicing reporter, luminescence, 30-36 h; Potency, µM (series often up to 46.1 µM), for the others: at the top dose activity change, positive = activation, actives largely listed as activators; 2.8% of 210,000 active; also: % of control where 0% means no effect; nearly all actives have a fitted effect of over 55% in size
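HEK293 cells carry an SMN2 […]–luciferase reporter in which exon 7 inclusion puts luciferase in frame. Cells were plated 10-12 h before compound addition, then incubated 30-36 h at 37C. ONE-Glo luminescence was read; sodium butyrate at 4.5 mM final served as control.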
* hit, by the source's call; ? = inconclusive; · = not tested or not shown; [ ] = remark or other dose. Calls follow the shape of the dose curve; as a rule, active = well fitted curve in the direction sought with a large enough effect; inconclusive = small, poorly fitted or top-dose-only effect, or another doubt; inactive = no such curve, though single readings can be large; an effect the other way counts as inactive or inconclusive. Potency is read from the fitted curve at half-maximal effect.

SMILES	NPC1 promoter act	ELG1 genotoxic	FLuc modulator	Rab9 prom act	Luc counter	SMN2 splice enh
CN(C)c1ccc(/C=N/NC(=O)c2ccccc2Cl)cc1	-1%	?	17µM*	13%	5%	22µM*
COc1ccc(-c2cc(=O)c3ccccc3s2)cc1	1.4µM*	2.3µM*	1.1µM*	0.89µM*	?	4µM*
Cc1cc(C)cc(NC(=O)COc2coc(CN3CCc4ccccc4C3)cc2=O)c1	-10%	-1%	4%	-7%	·	·
CCCNC(=O)CN(c1ccc(F)c(Cl)c1)S(C)(=O)=O	2%	-4%	6%	-1%	1%	·
Cc1ccc2nc(-c3ccc(NC(=O)COC(=O)c4ccc(=O)[nH]c4)cc3)sc2c1	0.35µM*	2.3µM*	3.4µM*	0.56µM*	-2%	1.6µM*
CC(C)(C)c1ccc(OC(=O)N2CCOCC2)cc1	4%	?	15µM*	?	·	·
COc1ccc2c(c1)O/C(=C\c1ccccc1C)C2=O	29%	14%	13µM*	?	·	·
Cc1cccc(Cn2c(SCc3ccc(C(=O)NCc4cccs4)cc3)nc3cccnc32)c1	·	·	-15%	·	·	·
COc1cc(/C=C/C(C)=O)cc(OC)c1OC	1%	12%	0%	-6%	21%	-5%
Cc1ccc(Nc2ncccc2C(=O)O)cc1C	?	?	17µM*	?	-5%	19%
Cc1ccc(S(=O)(=O)Nn2c(O)c(C=C3N=c4ccccc4=N3)sc2=S)cc1	0%	-3%	17µM*	2%	·	·
O=C(c1ccc2nc[nH]c2c1)N1CCN(c2cccc(Cl)c2)CC1	-30%	-10%	0%	-15%	·	·
Oc1c(C(c2ccccn2)N2CCCCC2)cc(Cl)c2cccnc12 (stereo unspecified)	-2%	9%	-3%	-1%	·	·
COc1ccc(C(=O)n2c(N)nc3ccccc32)cc1OC	2.8µM*	?	19µM*	2.5µM*	·	·
COc1ccccc1/C=N/NC(=O)c1ccccc1Cl	-1%	0%	?	-5%	-2%	12%
CCCC1C2C(=O)N(c3ccccc3OCC)C(=O)C2ON1c1ccccc1 (stereo unspecified)	2%	0%	5%	7%	0%	11%
CC1CCCCN1c1nnc(NC(=O)Nc2ccccc2F)s1 (stereo unspecified)	·	·	1%	·	·	·
Cc1cc(C)c2nc(N3CCC(C(=O)N4CCN(C(=O)c5ccco5)CC4)CC3)sc2c1	0%	-17%	?	-4%	-3%	-14%
CCCCc1nnc(NC(=O)Cc2ccc(S(=O)(=O)N3CCOCC3)s2)s1	0%	1%	0%	-2%	·	·
CC(C)(C)c1ccc(C(=O)c2c[nH]c(C(=O)O)c2)cc1	?	13%	2.1µM*	?	2%	13µM*
CCCc1cc(=O)n2c(nc3ccccc32)[nH]1	16%	?	17µM*	?	-4%	?
O=C(Nc1ccc2c(c1)OCO2)Oc1ccccc1	·	·	11µM*	·	-11%	-7%
CCCCNS(=O)(=O)c1ccc(NC(=O)c2c(-c3ccccc3)noc2C)cc1	·	·	-3%	·	·	-4%
Cc1cccc(C(=O)NC2=NCCS2)c1	1.3µM*	?	8.5µM*	0.71µM*	-20%	·
COc1cc(NC(=O)c2nc3ccccc3n(C)c2=O)cc(OC)c1OC	·	·	-20%	·	·	-2%
SMILES	NPC1 promoter act	ELG1 genotoxic	FLuc modulator	Rab9 prom act	Luc counter	SMN2 splice enh
Cc1ccc2nc(C(F)C(F)(F)F)[nH]c2c1 (stereo unspecified)	-4%	7%	19µM*	1%	-2%	·
Cc1ccc(-n2c(-c3nn(C)c(C)c3Cl)n[nH]c2=S)cc1	3%	8%	2%	7%	2%	-25%
Cc1ccc(C(=O)Nc2ccc(C(=O)/C=C/c3cccs3)cc2)cc1	?	-3%	12µM*	?	-1%	-8%
COc1ccc(/C=C/C(=O)Nc2nc(C)c(C(=O)N(C)C)s2)cc1	2%	2%	19µM*	-1%	-1%	6%
NC(=O)CC[C@@H]1NC(=O)[C@H](CO)NC(=O)c2cc([N+](=O)[O-])cc(I)c2NCC[C@@H](C(N)=O)NC(=O)[C@H](Cc2ccc(O)cc2)NC1=O	-7%	0%	1%	-3%	0%	3%
Cc1ccc(NC(=O)c2cc3cccc([N+](=O)[O-])c3[nH]2)cc1	3.2µM*	?	2.4µM*	1.3µM*	·	·
COc1ccc(OC)c(S(=O)(=O)NCC(c2ccc(N(C)C)cc2)N2CCOCC2)c1 (stereo unspecified)	·	·	-2%	·	·	·
COc1ccc(NC(=O)c2ccc(-c3ccccc3C(F)(F)F)o2)cc1	8%	9%	19µM*	4%	-1%	-1%
Cc1cccc(NC(=O)c2ccoc2C)n1	18%	?	?	27%	?	18µM*
COc1ccc(C(=O)Nc2ccccc2C(=O)Nc2ccccc2C(=O)O)cc1	3.2µM*	2%	0.48µM*	2.8µM*	·	·
Cc1ccc2c(c1)c1c(c(=O)n(Cc3ccccc3)c(=O)n1Cc1cccc(F)c1)n2C	·	·	-9%	·	·	·
NC(N)=Nc1ccc(N=C(N)N)cc1	-5%	-2%	2%	-6%	·	·
Cc1cccc(-c2nc3nc(C)cc(N4CCN(c5ccccc5)CC4)n3n2)c1	·	·	-1%	·	·	2%
COc1ccc(Cn2c(O)c(C=Nc3ccc(C)cc3)c3ccccc3c2=O)cc1	-3%	1%	-7%	-6%	0%	-17%
O=C(NC1=NCCS1)c1cccs1	4%	19%	-19%	16%	1%	28µM*
O=C(CCC1CCCC1)Nc1ccc(OCC(=O)N2CCOCC2)cc1	10%	8%	4.8µM*	10%	-1%	-1%
COc1ccc(-c2[nH]ncc2/C=N\NC(=O)c2cccs2)cc1OC	1%	1%	19µM*	-3%	·	·
COc1cccc(-c2nc(S(=O)(=O)c3ccccc3)c(NCc3ccccc3)o2)c1	·	·	4%	·	·	5%
Cc1cc(N=Nc2c(O)c3ccccc3[nH]c2=O)ccc1N=Nc1ccc(C(=O)N(C)C)cc1	?	17%	?	?	·	·
O=C(O)c1cccc(-c2nnn(Cc3ccccc3)n2)c1	1.4µM*	13%	11µM*	0.71µM*	2%	2.5µM*
CC(C)(C)S(=O)(=O)/C(C#N)=N/Nc1ccc(S(N)(=O)=O)cc1	-5%	2%	4%	11%	0%	17%
CN1CCN(c2ccc(NC(=O)c3sc4ccccc4c3Cl)cc2)CC1	2.5µM*	?	1.9µM*	1µM*	1%	3%

Source: PubChem BioAssay (National Center for Advancing Translational Sciences (NCATS))
